Bioassay records as filed in PubChem.
Most compounds without a hit are left out; they make up all but 2.4% or so of the library.
D2 PAM-1 = D2 dopamine receptor (human) potentiation | P14416 | HEK293 T-REx D2, calcium flux, EC20 dopamine potentiation | potentiation, % at 10 µM | 340,000 compounds, 0.34% hits | AID 485347;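 active = potentiation over 3 SD above the plate norm, cut at about 30% in these data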; also: 0% is about no effect
Target sequence (P14416 whole entry, looked up): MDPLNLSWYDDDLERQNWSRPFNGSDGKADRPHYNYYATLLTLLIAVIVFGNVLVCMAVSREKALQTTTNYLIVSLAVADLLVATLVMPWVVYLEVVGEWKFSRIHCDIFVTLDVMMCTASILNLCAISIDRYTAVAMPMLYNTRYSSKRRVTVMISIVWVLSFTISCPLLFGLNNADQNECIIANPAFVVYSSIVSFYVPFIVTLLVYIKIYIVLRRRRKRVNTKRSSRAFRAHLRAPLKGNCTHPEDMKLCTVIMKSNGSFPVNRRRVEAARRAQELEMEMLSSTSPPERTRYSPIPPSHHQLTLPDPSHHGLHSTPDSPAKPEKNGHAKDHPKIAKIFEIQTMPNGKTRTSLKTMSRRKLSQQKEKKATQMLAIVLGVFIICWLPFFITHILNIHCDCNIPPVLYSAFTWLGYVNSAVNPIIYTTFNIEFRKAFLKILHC
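Using a no-wash calcium dye in inducible, force-coupled HEK293 Trex cells expressing D2, we tracked fluorescence each second for 180 s after compound, then for 180 s after EC20 dopamine to detect augmented signalling.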
D2 ag-1 = activates the human D2 dopamine receptor; P14416; DiscoveRx PathHunter D2 beta-arrestin, luminescence, 90 min; 100% = 57 uM dopamine signal; activation, % (concentration not given with the values); 360,000 compounds, 0.084% hits; in the data active = activation above about 40%
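Agonist mode: compounds alone added to overnight-plated D2 PathHunter cells for 90 min at 37 C, with 57 uM final dopamine (EC100) defining full response. Beta-arrestin recruitment detected by chemiluminescent reagent, read after 1 h at ambient temperature.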
D2 antagonist = antagonizes the human D2 dopamine receptor; HEK293 TREx D2 cells, calcium flux, dopamine EC80; inhibition, % at 10 µM; 340,000 compounds, 2% hits; AID 485344; in the data active = inhibition above about 30%; inactive = below that, where a call was filed; also: 0% is about no effect
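Measurement of antagonist activity uses fluorescent calcium dye in inducible HEK293 T-REx D2 cells: 10 s baseline, compound addition with 180 s read, EC80 dopamine addition with a further 180 s read.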
D2 PAM-2 = positive allosteric modulators of human D2 dopamine receptor. 360,000 compounds, 0.23% hits. P14416. potentiation, % (no concentration beside the values). DiscoveRx D2 beta-arrestin cells, luminescence, 90 min; 100% = 57 uM dopamine signal; in the data active = potentiation above about 50%
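PathHunter D2 cells, attached overnight at 37 deg C, received compound in DMSO plus dopamine at EC20 (50 nM final) for 90 min at 37 deg C. Beta-arrestin recruitment was read as luminescence after 1 h with detection reagent at ambient temperature.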
D2 ag-2 = agonists of human D2 dopamine receptor; P14416; HEK293 T-REx D2 cells, calcium flux agonist mode; 340,000 compounds, 0.53% hits; activation, % at 2 µM;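 active = activation over 3 SD above normal in the single-dose calcium agonist read, cut at about 30% in these data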; also: 0% is about no effect
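HEK293 Trex D2 cells, tetracycline-induced, o/n 30 C 5% CO2; no-wash Ca dye, RT 30–90 min; 10-cycle baseline, 23 nl cpd added, kinetic Ca read 180 s; agonist hits = positive Ca response.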
Numbers without * were called inactive.

For OCCN1CCN(CCCN2c3ccccc3Sc3ccc(Cl)cc32)CC1 the results were D2 PAM-1 -29, D2 ag-1 1, D2 antagonist 86*, D2 PAM-2 -30 and D2 ag-2 1.
CCOc1ccc(-c2c(C)nn3c(C)c(C(=O)NCC(C)c4ccccc4)cnc23)cc1OCC (stereo unspecified) was read as D2 PAM-1 22 and D2 ag-2 1.
`CC(C)CC(=O)n1sc(NC(=O)c2ccccc2)nc1=O` gave D2 PAM-1 -4, D2 ag-1 -3, D2 antagonist -2, D2 PAM-2 -21 and D2 ag-2 0.
`CN1CCN(C(c2ccc(F)cc2)c2nnnn2Cc2cccs2)CC1` (stereo unspecified) gave D2 ag-1 -5 and D2 PAM-2 -18.
`COc1cc2c(cc1NS(=O)(=O)c1cccc(C#N)c1)n(C)c(=O)n2C` gave D2 PAM-1 1 and D2 ag-2 1.
`CCCc1cc(C(=O)Cc2ccccn2)c(O)cc1O` gave D2 PAM-1 9, D2 ag-1 -7, D2 antagonist 37*, D2 PAM-2 0 and D2 ag-2 -1.
Cc1ccc(C)c(N2CCN(C(=O)C3CCCN(S(=O)(=O)c4ccc5c(c4)oc(=O)n5C)C3)CC2)c1 (stereo unspecified) was read as D2 PAM-1 0 and D2 ag-2 0.
Screening CC(C)CC(=O)Nc1c(C(=O)N2CCN(c3ccccc3F)CC2)oc2ccccc12 returned D2 PAM-1 1 and D2 ag-2 2.
CCOc1ccc(NC(=O)Nc2cc(C(C)C)ccc2C)cc1 was read as D2 PAM-1 -23, D2 antagonist 31* and D2 ag-2 -1.
CCOc1ccc(C(=O)N2CCN(C(=O)c3ccco3)CC2)cc1OCC was read as D2 PAM-1 6, D2 ag-1 2, D2 antagonist -3, D2 PAM-2 9 and D2 ag-2 0.
Screening COc1ccc(C(OCC(O)CNCCc2ccc(S(N)(=O)=O)cc2)c2ccc(OC)cc2)cc1 (stereo unspecified) returned D2 PAM-1 8, D2 ag-1 -3, D2 antagonist 13, D2 PAM-2 -11 and D2 ag-2 2.
COC(=O)c1ccc(C)c(NC(=O)Cn2cnc3ccccc3c2=O)c1 was read as D2 PAM-1 0, D2 ag-1 0, D2 antagonist 35*, D2 PAM-2 -1 and D2 ag-2 1.
For CCCN1CCCc2cc(CN(CCCN3CCOCC3)C(=O)Nc3ccc(Cl)c(Cl)c3)ccc21 the results were D2 PAM-1 -9 and D2 ag-2 0.
`CCC(C)c1ccccc1OCCCN(C)Cc1ccccc1` (stereo unspecified) gave D2 PAM-1 -24, D2 ag-1 -3, D2 antagonist 35*, D2 PAM-2 -22 and D2 ag-2 1.
Screening Cc1ccc(-c2noc(CNC(=O)c3ccc(Br)o3)n2)cc1 returned D2 PAM-1 -4 and D2 ag-2 0.
`CCOC(=O)Cn1nc(-c2ccccc2)c2ccccc2c1=O` gave D2 PAM-1 -4, D2 ag-1 -1, D2 antagonist -3, D2 PAM-2 -11 and D2 ag-2 -1.
Screening CC1(C)Oc2ccc(C(=O)NC3CCCC3)cc2N(CC(=O)NC2CCCCC2)C1=O returned D2 PAM-1 -21, D2 ag-1 -3, D2 antagonist 52*, D2 PAM-2 -19 and D2 ag-2 1.
For Cc1ccc(N2CC(C(=O)N3CCC(c4nc5ccccc5[nH]4)CC3)CC2=O)cc1C (stereo unspecified) the results were D2 PAM-1 -11, D2 ag-1 1, D2 antagonist 34*, D2 PAM-2 -7 and D2 ag-2 0.
For CCCNC(=O)NCCc1c(C)[nH]c2ccccc12 the results were D2 PAM-1 7, D2 ag-1 5, D2 antagonist -1, D2 PAM-2 -4 and D2 ag-2 0.
For Cc1ccc(C)c(NC(=O)CCc2c(C)nn(-c3ccc(N4CCCC4)nn3)c2C)c1 the results were D2 PAM-1 12 and D2 ag-2 -1.
For O=C(O)c1ccc2nc3c(nc2c1)-c1ccccc1C3=O the results were D2 PAM-1 8, D2 ag-1 -5, D2 antagonist 34*, D2 PAM-2 -17 and D2 ag-2 1.
Screening CCCn1c(N)c(N(CCOC)C(=O)c2ccccc2)c(=O)[nH]c1=O returned D2 PAM-1 -11, D2 ag-1 -1, D2 antagonist 55*, D2 PAM-2 -1 and D2 ag-2 1.
COc1ccc(NC(=O)CCS(=O)(=O)c2cc3c4c(c2)CCN4C(=O)CC3)cc1OC was read as D2 PAM-1 10 and D2 ag-2 1.
For CC1=Nc2ccc(Br)cc2C(c2ccccc2)N1CC(=O)NN (stereo unspecified) the results were D2 PAM-1 -25, D2 ag-1 -6, D2 antagonist 36*, D2 PAM-2 -5 and D2 ag-2 -2.
COc1cc(N)c(Cl)cc1C(=O)N[C@@H]1CCN(CCCOc2ccc(F)cc2)C[C@@H]1OC was read as D2 PAM-1 -24, D2 antagonist 77* and D2 ag-2 1.
Screening COc1ccc(C(=O)N2CC(=O)Nc3ccc(F)cc3C2c2ccc(F)cc2)c(OC)c1 (stereo unspecified) returned D2 PAM-1 3 and D2 ag-2 2.
C=CCc1ccccc1OCCNCCCOC was read as D2 PAM-1 -22, D2 ag-1 -6, D2 antagonist 69*, D2 PAM-2 -32 and D2 ag-2 0.
Screening CCN(C[C@H]1N[C@@](CC)(C(=O)OC)[C@H]2C(=O)N(Cc3ccccc3)C(=O)[C@@H]12)C(=O)c1ccc(C(C)(C)C)cc1 returned D2 ag-1 inconclusive and D2 PAM-2 57*.
Screening Cc1cc(OCC(=O)Nc2ccc(Br)cc2)cc2c1C(=O)CC(C)(C)O2 returned D2 PAM-1 -3, D2 ag-1 -3, D2 antagonist 41*, D2 PAM-2 -4 and D2 ag-2 1.
For Cn1c(CSCc2ccc(Cl)c(Cl)c2)nnc1SCC(=O)Nc1nccs1 the results were D2 PAM-1 11, D2 ag-1 inconclusive, D2 antagonist -11, D2 PAM-2 70* and D2 ag-2 0.
`Cc1cc(C(=O)NCCCn2ccnc2)sc1-c1ccccc1` gave D2 PAM-1 -29, D2 ag-1 -2, D2 antagonist 47*, D2 PAM-2 -15 and D2 ag-2 0.
`c1ccc(-c2cn3c(n2)SCC3)cc1` gave D2 PAM-1 30*, D2 ag-1 -3, D2 antagonist 4, D2 PAM-2 -18 and D2 ag-2 -1.
